# Data: PubChem BioAssay
# Values without a mark were called inactive.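 Rule for the calls: active = GFP response above 150% of the DMSO level; inconclusive = fewer than 70 events counted for a yeast strain; inactive = the rest.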
# Assay: yeast AGP1-GFP fluorescence change, single-dose – cell-based, flow cytometry, S. cerevisiae, cherry picks, confirmation (AID 2273);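 note: median GFP channel fluorescence over the whole cell population gate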
# Conditions: S. cerevisiae AGP1-GFP strain, 3 h, at 10 µM
row,SMILES,"GFP response, % of DMSO [%]"
1,COc1ccc(-c2noc(-c3ccccc3-c3ccccc3)n2)cc1,101
2,OC(CCN1CCCCC1)(c1ccccc1)c1ccccc1,96.3
3,CC(=O)[C@H]1CC[C@H]2[C@@H]3CCC4=CC(=O)CC[C@]4(C)[C@H]3[C@H](O)C[C@]12C,100
4,CN1CCN2c3ccccc3Cc3ccccc3C2C1 (stereo not given),97.6
5,c1cnc2c(c1)ccc1cccnc12,102
6,COc1ccc(C2=CC(=O)C=CC2=O)cc1,100
7,COc1cccc(/C=C/C(=O)c2c(O)cc(C)oc2=O)c1O,94.1
8,CC(=O)c1ccc(CCCCCCCCCC(=O)O)s1,95.2
9,CC(=O)[C@@]1(O)CC[C@H]2[C@@H]3CCC4=CC(=O)CC[C@]4(C)[C@H]3[C@@H](O)C[C@@]21C,103
10,Cc1ccc2[nH]c3c(c2c1)CCNC3=O,95
11,C[C@]12CC[C@H]3[C@@H](CCC4=CC(=O)CC[C@@]43C)[C@@H]1CC[C@@H]2C(=O)CO,92.6
12,COc1ccc(-c2[nH]ncc2CN(CCO)Cc2cccs2)c(F)c1,97.2
13,O=c1cnn([C@@H]2O[C@H](CO)[C@@H](O)[C@H]2O)c(=O)[nH]1,89.9
14,C[C@H]1C[C@@H]2[C@H]([C@@H](O)C[C@@]3(C)[C@H]2CC[C@]3(O)C(=O)CO)[C@@]2(C)C=CC(=O)C=C12,96
15,O=C(NC1CCCCC1)N1CCc2[nH]c3ccccc3c2C1,96
16,CNCCC(Oc1ccc(C(F)(F)F)cc1)c1ccccc1 (stereo not given),97.4
17,CC(=O)[C@H]1CC[C@H]2[C@@H]3CCC4=CC(=O)CC[C@]4(C)[C@H]3CC[C@]12C,96
18,CC(=O)OCC(=O)[C@H]1CC[C@H]2[C@@H]3CCC4=CC(=O)CC[C@]4(C)[C@H]3CC[C@]12C,95.2
19,CCCCCCCC(=O)OCC(=O)[C@@]1(O)CC[C@H]2[C@@H]3CCC4=CC(=O)CC[C@]4(C)[C@H]3[C@@H](O)C[C@@]21C,101
20,O=[N+]([O-])c1ccc(O)c2ncccc12,128
